Calls of active or inactive are those of the source. How the source made its calls: active means hit-call score of the fitted dose curve at least 0.9, where 1 is the maximum; inactive means score below 0.9.
The molecules below were run on Macrophage colony-stimulating factor (MCSF), CSF1 (gene 1435) (assay: BSK_hDFCGF_MCSF: BioMAP Diversity Plus: hDFCGF Assay for Macrophage colony-stimulating factor (MCSF) Biomarker Activity (AID 2283060)). Settings: AC50: primary human foreskin fibroblasts, actives raise or lower the signal unless noted; outcome: primary human foreskin fibroblasts, actives raise or lower the signal unless noted.
How it was run: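 M-CSF levels, determined by ELISA, are taken at 24 h after dosing human skin fibroblasts. Responses in either direction are fitted with DMSO serving as the baseline.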

SMILES | outcome
CCCCCCC(O)CCCCCCCCCCC(=O)OC (configuration not stated) | inactive
CCC(C)=NO | inactive
Cc1cc(-n2nc3ccc(Cl)cc3n2)c(O)c(C(C)(C)C)c1 | inactive
Oc1cccc2ccccc12 | inactive
CN(C)c1ccc(C(c2ccccc2)c2ccc(N(C)C)cc2)cc1 | inactive
CC[N+](CC)(CC(=O)Nc1c(C)cccc1C)Cc1ccccc1 (tested in a mixture with another compound) | inactive

Each molecule was assayed on TIMP metallopeptidase inhibitor 1 (TIMP1), TIMP1 (gene 7076) (assay: BSK_hDFCGF_TIMP1: BioMAP Diversity Plus: hDFCGF Assay for TIMP metallopeptidase inhibitor 1 (TIMP1) Biomarker Activity (AID 2283062)). Settings: primary human foreskin fibroblasts; actives raise or lower the signal.
How it was run: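 Fibroblasts from human foreskin are treated with test chemical and harvested at 24 h. TIMP-1 is quantified by ELISA, and gain or loss of signal is scored against DMSO.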

SMILES | outcome
CCCCCCC(O)CCCCCCCCCCC(=O)OC (configuration not stated) | inactive
CCC(C)=NO | inactive
Cc1cc(-n2nc3ccc(Cl)cc3n2)c(O)c(C(C)(C)C)c1 | inactive
Oc1cccc2ccccc12 | inactive
CN(C)c1ccc(C(c2ccccc2)c2ccc(N(C)C)cc2)cc1 | inactive
CC[N+](CC)(CC(=O)Nc1c(C)cccc1C)Cc1ccccc1 (tested in a mixture with another compound) | inactive
